# Bioassay records as filed in PubChem BioAssay.
# PINK1 modulator: modulators of PINK1 expression | PINK1 immunofluorescence, high-content cytometry, 24 h | Potency, µM (doses to about 76.6 µM), for the others: at the top dose activation (PINK1 increase), hits mostly activators | 0.2% of 410,000 active | AID 624263; active = well fitted activation curve with a large enough effect; inconclusive = small, poorly fitted or top-dose-only effect; cell line not stated here; note: % of control where 0% means no effect; nearly all actives have a fitted effect of over 65% in size
#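 Fluorescence from anti-PINK1 antibody, together with nuclear and cell stains, was scanned on a laser-scanning cytometer. Before staining, stable-line cells were incubated 24 hours with compounds at 5 concentrations; primary antibody 12 h at 10 degrees C.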
# KB-3-1 cytotox: KB-3-1 parental cell cytotoxicity | AID 1347075 | KB-3-1 viability, CellTiter-Glo ATP luminescence, 72 h | 1.4% of 400,000 active | Potency, µM (series often up to 46.1 µM), usual class: cytotoxic; note: % is set by controls: 0 for no effect and ±100 for the full control effect; nearly all actives have a fitted effect of over 60% in size
#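 Viability of parental KB-3-1 cells, measured by CellTiter-Glo luminescence, followed a 72 h incubation at 37 °C with pinned compounds in phenol-red-free DMEM containing 10% FBS.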
# SW480 rereplic: inducers of DNA re-replication in SW480 colon cancer cells | SW480 DNA re-replication, Hoechst DNA content imaging, 48 h | Potency, µM (titrated, usually from 46.1 µM), without a hit: top-dose re-replication activation, actives largely listed as activators | 1.8% of 340,000 active | AID 624297; note: % of control where 0% means no effect; nearly all actives have a fitted effect of over 55% in size
#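 Hoechst fluorescence of nuclei (405 nm excitation, 500-530 nm emission) measured by plate-scanning imager after 48 hr compound exposure at 37 C; re-replication scored as increased number of nuclei with elevated intensity.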
# MCF10A rereplic: inducers of DNA re-replication in MCF 10A breast cells | 2.9% of 350,000 active | MCF 10A DNA re-replication, Hoechst nuclear intensity, 48 h | Potency, µM (doses to about 46.1 µM), for the others: at the top dose activity, positive = re-replication, hits mostly activators; note: % of control where 0% means no effect; nearly all actives have a fitted effect of over 50% in size
# KB-V1 MDR tox: kills drug-selected multidrug resistant KB-V1 cells; KB-V1 MDR cells viability, CellTiter-Glo, 72 h; AID 1347076; 3.4% of 400,000 active; Potency, µM (highest dose often 46.1 µM), actives largely listed as cytotoxic; note: % is set by controls: 0 for no effect and ±100 for the full control effect; nearly all actives have a fitted effect of over 60% in size
#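 KB-V1, DMEM (no phenol red) + 10% FBS; cpd pin-transferred, titration series; 72 h, 37 degrees C; CellTiter-Glo, luminescence. Data normalized, curve-fit.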
# 12-LOX inh: blocks human arachidonate 12S-lipoxygenase; P18054; purified 12hLO, xylenol orange hydroperoxide absorbance; Potency, µM (titrated, usually from 108 µM), for the others: at the top dose activity change, negative = inhibition, actives largely listed as inhibitors; 1.1% of 580,000 active; AID 1671190; note: % is set by controls: 0 for no effect and ±100 for the full control effect
# Target sequence (P18054 whole entry, looked up): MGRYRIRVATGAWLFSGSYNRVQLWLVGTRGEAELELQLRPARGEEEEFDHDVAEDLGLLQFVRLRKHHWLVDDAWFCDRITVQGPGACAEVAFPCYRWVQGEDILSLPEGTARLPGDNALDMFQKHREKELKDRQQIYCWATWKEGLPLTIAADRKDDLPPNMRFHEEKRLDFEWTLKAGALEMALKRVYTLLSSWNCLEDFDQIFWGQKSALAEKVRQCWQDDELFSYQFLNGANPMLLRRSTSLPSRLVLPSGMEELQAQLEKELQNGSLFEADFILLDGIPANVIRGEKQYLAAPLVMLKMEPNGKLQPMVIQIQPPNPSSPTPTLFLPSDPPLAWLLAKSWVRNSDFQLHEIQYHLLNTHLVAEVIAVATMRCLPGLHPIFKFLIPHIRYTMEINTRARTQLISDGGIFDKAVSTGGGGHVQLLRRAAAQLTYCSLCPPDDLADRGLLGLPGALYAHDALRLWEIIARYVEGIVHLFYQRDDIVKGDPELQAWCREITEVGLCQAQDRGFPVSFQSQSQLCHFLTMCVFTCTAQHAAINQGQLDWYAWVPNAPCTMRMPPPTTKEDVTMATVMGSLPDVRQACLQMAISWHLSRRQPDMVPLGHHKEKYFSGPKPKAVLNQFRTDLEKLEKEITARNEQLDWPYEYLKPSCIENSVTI
#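 Hydroperoxide product was detected by ferrous iron/xylenol orange as the 573 to 405 nm absorbance ratio. Arachidonic acid at 40 uM (final) was turned over for 30 min at room temperature by 150 nM human 12hLO, pH 7.0 Hepes buffer, after 15 min compound preincubation.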
# Starred values were filed as active, the others as inactive; i = inactive; u = inconclusive; x = no result given; ! = not active in a repeat; [ ] = another dose, or the depositor's remark. An excerpt weighted towards active compounds, which were near 5.8% of everything screened. Unless noted, calls come from the whole dose curve; as a rule, active = well fitted curve in the direction sought with a large enough effect; inconclusive = small, poorly fitted or top-dose-only effect, or another doubt; inactive = no such curve, though single readings can be large; an effect the other way counts as inactive or inconclusive. Potency is the fitted concentration of half-maximal effect.
SMILES,PINK1 modulator,KB-3-1 cytotox,SW480 rereplic,MCF10A rereplic,KB-V1 MDR tox,12-LOX inh
C=CCn1c(SCC(=O)NCc2ccccc2)nnc1C1CCCCC1,-1.4%,i,-0.4%,29.0%,u,x
Cc1c(C(=O)Nc2cccnc2)oc2ccc(Br)cc12,-0.9%,8.2µM*,u,u,3.26µM*,13.7%
CCCCCCCCCCCCCCCC[N+](C)(C)Cc1ccccc1,x,x,u,13.3µM*,x,u
Cc1ccc([C@H]2N[C@]3(CCCN(Cc4ccc(C(F)(F)F)cc4)C3=O)[C@H]3C(=O)N(Cc4ccccc4)C(=O)[C@@H]23)cc1,1.9%,i,x,x,i,u
CC(C)c1cccc(NC(=O)CC2(C(=O)O)CCCC2)c1,x,x,x,x,x,-5.3%
CCCCOc1ccccc1C1CC(=O)NC2=C1C(=O)CCC2 (stereo unspecified),3.2%,u,u,4.11µM*,u,0.0%
Cc1ccc(C(=O)Nc2ccc(C)c(S(=O)(=O)Nc3ccccc3Cl)c2)s1,-2.4%,23.1µM*,16.3%,u,u,-20.3%
CC(=O)C(C(C)=O)c1c(Cl)c(O)c(O)c2c(C(=O)c3ccccc3)coc12,15.8µM*,13µM*,-0.4%[9.22 µM],u,u,u
CCCCn1c(-c2ccco2)n[nH]c1=S,-0.3%,i,0.8%,4.9%,i,u
COc1ccc(CNC(=O)Cc2c(C)c3ccc(OC(C)=O)cc3oc2=O)cc1OC,x,x,x,x,x,-11.8%
CCN1C(=O)c2cccc3c(S(=O)(=O)NCCCN4CCOCC4)ccc1c23,2.3%,i,-12.6%,23.5%,i,0.0%
Cc1ccc(C)c(OCCn2ccnc2)c1,1.8%,i,u,4.6%,i,x
CC(NC(=S)NCCc1ccccc1)c1ccc(C(C)(C)C)cc1 (stereo unspecified),x,x,x,x,x,39.8µM*
O=C(O)C1(c2ccc(Cl)cc2)CCCCC1,x,x,x,x,x,-1.5%
COC(=O)C(NC(=O)c1ccccc1Cl)(Nc1ncc(S(=O)(=O)c2ccc([N+](=O)[O-])cc2)s1)C(F)(F)F (stereo unspecified),-2.5%,u,u,u,13µM*,-9.7%
COc1ccc(-c2noc([C@@H]3CCCN3C(=O)Cc3cccc(C)c3)n2)cc1,x,x,x,x,x,8.9%
COc1cc(C2C(C#N)=C(N)Oc3cc(N(C)C)ccc32)cc2c1OCO2 (stereo unspecified),12.4%[38.3 µM],0.82µM*,-3.0%,u,0.0164µM*,-8.0%
O=C(N/N=C/c1ccc2c(c1)OCO2)c1ccc2c(c1)OCCO2,6.0%,16.4µM*,u,u,i,-9.4%
O=c1c(S(=O)(=O)c2ccccc2)c[nH]c2cc(F)c(F)cc12,x,x,x,x,x,-26.4%
Cc1ccc(NC(=O)CSc2nc3ccccc3nc2N2CCOCC2)c(C)c1,4.7%,u,10.0%,33.7%,i,9.6%
Cc1nc(SCC(=O)NCc2ccco2)c2c3c(sc2n1)CCCC3,-0.7%,u,0.6%,u,u,-10.9%
Cc1cc(C)c(NC(=O)CN2CCC(C(=O)N3CCCC3)CC2)c(C)c1,x,x,x,x,x,-31.0%
CCCCCCCCN=C1NC(=O)CS1,-10.3%[38.3 µM],u,-11.9%,3.3%,13µM*,-1.6%
CCc1cccc(Nc2c3c(nc4ncnn24)CCC3)c1,-0.3%,i,0.0%,1.3%,18.4µM*,3.1%
COc1ccc(Nc2ncc3nc(-c4cccs4)c(=O)n(Cc4cccc(OC)c4)c3n2)cc1,2.51µM*,x,x,x,x,u
SMILES,PINK1 modulator,KB-3-1 cytotox,SW480 rereplic,MCF10A rereplic,KB-V1 MDR tox,12-LOX inh
COc1ccc(C(C(=O)NC2CCCC2)N(C(=O)c2snc(-c3ccc(F)cc3)c2N)c2ccccc2)cc1 (stereo unspecified),12.6µM*,i,17.1%,1.5%,i,0.0%
Cc1ccc(Nc2nc(CSc3nnnn3C)cs2)cc1,-2.9%,i,-3.8%,16.5%,23.1µM*,0.0%
CCOC(=O)C(Cc1cc(C)c(CC(C(=O)OCC)C(=O)OCC)cc1C)C(=O)OCC,x,x,x,x,x,73.4%
Cn1ccc(CN2CCn3c(nn(-c4ccc(F)cc4F)c3=O)C2)c1,x,x,x,x,x,12.3%
OC(CNCCc1ccc(C(F)(F)F)cc1)COc1cccc2ccccc12 (stereo unspecified),-1.5%,i,16.4µM*,20.6µM*,u,u
Cc1ccc(OCC(=O)N/N=C\c2ccc(C)o2)c([N+](=O)[O-])c1,44.7µM*,i,-19.2%,-33.9%,i,-7.3%
COc1nc(Nc2ccc([N+](=O)[O-])cc2)nc(NC(C)C)n1,11.0%,i,-8.1%,2.3%,11.6µM*,-16.7%
Cc1cccc(Cn2nc(-c3ccc(C)c(S(=O)(=O)N4CCCC4)c3)ccc2=O)c1,x,x,x,x,x,-25.9%
O=C(CCNc1ccc(Cl)cc1)c1cccs1,3.0%,i,1.9%,u,i,-10.1%
Cc1cc(C)c2c(c1)/C(=N/NS(=O)(=O)c1ccc(Br)cc1)CCC2,2.8%,i,2.7%,7.08µM*,u,-15.1%
CNC(=S)NCCc1ccccc1,0.9%,i,-16.2%,26.3%,i,u
CCC(=O)C1=C(c2ccc3c(c2)CCCC3)N(C(=O)CC)n2c(CC)nnc2S1,x,x,x,x,x,-9.1%
COc1cc(Nc2ncnc(N)n2)cc(OC)c1OC,0.8%,i,-1.4%,13.7%,i,10.1%
Cc1c(N/C(=N/S(=O)(=O)c2ccccc2)c2ccc(Cl)cc2)c(=O)n(-c2ccccc2)n1C,-1.0%,i,-137.9%,-6.2%,23.1µM*,-5.3%
COc1cnc(-c2ccccn2)nc1NC(C)C,2.1%,u,6.51µM*,23.1µM*,7.31µM*,-8.9%
CC(C)CNS(=O)(=O)c1ccccc1C(=O)N1CCCCC1,0.8%[38.3 µM],i,-5.3%,0.9%,14.6µM*,u
COc1ccc(/C=C2\SC(=S)N(NS(=O)(=O)c3ccc(C)cc3)C2=O)c(OC)c1,-1.1%,i,-8.8%,-14.9%,i,u
CN(C(=S)NC(=O)C1CCCC1)c1ccccc1,0.2%,i,x,x,i,20µM*
COC(=O)CC1c2cc(OC)c(OC)cc2CCN1Cc1nc(C2CC2)no1 (stereo unspecified),x,x,x,x,x,-28.3%
COc1ccc(NC(=O)/C(=C\c2ccco2)NC(=O)c2ccco2)cc1,1.8%,i,-22.4%,-27.9%,i,u
CCOC(=O)c1cccc(Nc2nc(-c3ccccc3)no2)c1,x,x,x,x,x,71.8%
CN(C)CCCNc1oc(/C=C/c2cccs2)nc1S(=O)(=O)c1ccccc1,-0.2%,i,11.6µM*,u,i,-13.5%
CCOC(=O)c1cc(Br)c(=O)n2ccccc12,-1.4%,i,-4.6%,-1.6%,14.6µM*,u
CC(C)N1C(=O)/C(=C\c2nc3ccccc3c(=O)[nH]2)c2ccccc21,-0.3%,18.4µM*,u,u,i,u
